# Source: PubChem (several laboratories)
# A selection: hits, their analogues and other compounds. The true share with any hit is near 1.5%.
# RTF Ca sens act: cardiac RTF calcium sensitivity activators, primary screen, biochemical, IANBD-TnC fluorescence, EC20 calcium. activation, % at 7.2 µM. Troponin I, cardiac muscle (Homo sapiens) + Troponin T, cardiac muscle (Homo sapiens) + …. 340,000 compounds, 0.24% hits. IANBD-labeled TnC RTF fluorescence at EC20 calcium; 0% EC20 calcium, 100% full calcium;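 active = activation above the mean over all tested compounds plus 3 SD, cut at about 30% in these data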;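 note: rise in fluorescence read as greater calcium sensitivity of cardiac thin filaments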
# RTF Ca sens inh: cardiac RTF calcium sensitivity inhibitors, primary screen, biochemical, IANBD-TnC fluorescence, EC70 calcium | Troponin I, cardiac muscle (Homo sapiens) + Troponin T, cardiac muscle (Homo sapiens) + … | IANBD-labeled cardiac RTF, Ca2+ fluorescence | inhibition, % at 7.15 µM | 340,000 compounds, 0.12% hits | AID 493244, 2011;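 active = inhibition above the mean inhibition of all tested compounds plus 3 SD, cut at about 17% in these data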;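 note: assay run at fixed EC70 calcium of 1.6 mM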
# IDE cell inh: human IDE inhibitors in live cells, primary screen, fluorescence polarization, HEK cells, FAbetaB substrate. AID 434962, 2010. inhibition, % at 5.59 µM. FAbetaB cleavage. 320,000 compounds, 0.41% hits. Insulin-degrading enzyme (Homo sapiens), P14735;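 active = percent inhibition above the average of all tested compounds plus 3 SD, set per screening campaign, cut at about 16% in these data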;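 note: IDE supplied by intact live HEK cells; FP after avidin binding of uncleaved biotin substrate so inhibition keeps polarization high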
# Target sequence (P14735 whole entry, looked up): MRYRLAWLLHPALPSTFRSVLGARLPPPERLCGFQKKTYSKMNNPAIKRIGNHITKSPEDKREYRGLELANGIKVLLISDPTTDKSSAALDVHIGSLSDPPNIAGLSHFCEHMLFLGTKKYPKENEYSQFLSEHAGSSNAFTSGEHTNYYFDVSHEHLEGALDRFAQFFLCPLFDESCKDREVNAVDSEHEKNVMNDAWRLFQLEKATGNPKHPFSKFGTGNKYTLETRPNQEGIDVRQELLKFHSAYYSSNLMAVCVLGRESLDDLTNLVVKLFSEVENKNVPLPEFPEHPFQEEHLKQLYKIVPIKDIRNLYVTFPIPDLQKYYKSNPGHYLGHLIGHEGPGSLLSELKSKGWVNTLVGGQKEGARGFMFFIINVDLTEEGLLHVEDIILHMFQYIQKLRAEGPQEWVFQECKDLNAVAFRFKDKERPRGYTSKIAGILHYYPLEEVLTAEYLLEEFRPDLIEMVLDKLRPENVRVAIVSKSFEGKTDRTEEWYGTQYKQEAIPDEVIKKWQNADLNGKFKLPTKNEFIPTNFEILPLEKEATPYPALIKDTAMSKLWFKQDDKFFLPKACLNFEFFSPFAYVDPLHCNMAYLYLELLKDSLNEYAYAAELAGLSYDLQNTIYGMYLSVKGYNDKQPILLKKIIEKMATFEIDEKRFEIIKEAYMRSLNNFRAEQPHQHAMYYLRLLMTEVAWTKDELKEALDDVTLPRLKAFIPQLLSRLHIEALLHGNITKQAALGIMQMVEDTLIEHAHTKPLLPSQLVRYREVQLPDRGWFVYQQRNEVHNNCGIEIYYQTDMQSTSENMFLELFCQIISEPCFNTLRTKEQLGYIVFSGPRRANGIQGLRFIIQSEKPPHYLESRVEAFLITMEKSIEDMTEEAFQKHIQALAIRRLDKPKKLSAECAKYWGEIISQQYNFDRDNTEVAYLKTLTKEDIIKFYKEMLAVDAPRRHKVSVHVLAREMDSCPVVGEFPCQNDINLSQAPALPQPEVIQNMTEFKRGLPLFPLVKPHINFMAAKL
# CRFBP-R2 agonist: agonists of CRF-BP/CRF-R2 complex, primary screen, cell-based, HEK293, calcium dye fluorescence, uHTS; CRF-binding protein / CRF receptor 2 complex (human); calcium dye fluorescence (FLIPR); percent of saturating CRF peptide response; activation, % at 13.2 µM; 350,000 compounds, 0.46% hits;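 active = activation of at least 50%, plus an integration ratio under a set limit after plate pattern correction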
# IDE act: human IDE activators in live cells, primary screen, fluorescence polarization, HEK cells, FAbeta-B substrate; 340,000 compounds, 0.073% hits; FAbeta-B cleavage; 0% vehicle, 100% cell-free pure enzyme wells; activation, % at 5.96 µM; AID 493087, 2011; Insulin-degrading enzyme (Homo sapiens), P14735;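 active = activation above the mean of all tested compounds plus 3 SD, set per screening campaign, cut at about 17% in these data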
# TPT1 inhibitor: Candida albicans TPT1 enzyme inhibitors, primary screen, biochemical, fluorescence polarization. 300,000 compounds, 0.81% hits. AID 1962, 2009. recombinant caTPT1, FP RNA substrate dephosphorylation. tRNA 2'-phosphotransferase TPT1 (Candida albicans SC5314). inhibition, % at 5 µM;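 active = inhibition above the mean of all tested compounds plus 3 SD, set per screening campaign, cut at about 24% in these data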
# IDE inh confirm: human IDE inhibitors in live cells, confirmation, fluorescence polarization, HEK cells, FAbetaB substrate; shares compounds with IDE cell inh; FAbetaB cleavage; inhibition, % at 5.59 µM; 1,200 compounds, 51% hits; AID 435028, 2010;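 active = mean inhibition across triplicate wells above the cutoff set by the earlier primary insulin-degrading enzyme screen, cut at about 16% in these data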
# HEK293 tox: cytotoxicity in HEK cells, cytotoxicity control for IDE inhibitor project, cell-based, luminescence; AID 449730, 2010; shares compounds with IDE cell inh; inhibition, % at 5.59 µM; 1,200 compounds, 28% hits; HEK293 cytotoxicity, ATP luminescence; in the data active = inhibition above about 22%
# IDE FP artifact: fluorescent or optically active artefacts, dose response, artefact control for IDE inhibitor project, biochemical, fluorescence polarization; shares compounds with IDE cell inh; FP counterscreen for fluorescent artifacts, IDE probe project; IC50, µM; 30 tested, under 10 active; AID 588718, 2011; call rule not given here
# Numbers stand for hits; n = inactive; x = no result given.
SMILES,RTF Ca sens act,RTF Ca sens inh,IDE cell inh,CRFBP-R2 agonist,IDE act,TPT1 inhibitor,IDE inh confirm,HEK293 tox,others
S=c1nccc(-c2ccc3c(c2)CCO3)[nH]1,n,n,30.3,n,n,n,n,n,
Cc1ccc2c(CNCc3ccccc3)cc(=O)oc2c1,n,n,n,n,n,n,x,x,
N#Cc1c(N)n(CCNC(=O)c2ccccc2)c2nc3ccccc3nc12,n,n,n,n,n,n,x,x,
O=C1/C(=C/c2ccccn2)SC(=S)N1Nc1ncc(C(F)(F)F)cc1Cl,n,n,x,n,n,x,x,x,
Cn1c(SCC(=O)c2ccc3c(c2)Cc2ccccc2-3)nnc1-c1ccccc1,n,n,28,n,n,n,n,n,
CCOC(=O)Nc1sc(C)nc1-c1ccccc1,n,n,n,n,n,n,x,x,
COc1ccc(N2CCN(c3ncnc4c3[nH]c3ccccc34)CC2)cc1,n,n,34.9,n,n,n,41.6,63.9,
NC(=O)CC[C@H](NC(=O)c1ccc(F)cc1)C(=O)OCC(=O)Nc1ccc(N2CCOCC2)cc1,n,n,n,n,n,n,x,x,
CCOC1=C/C(=C/c2c(N)n3oc(C)cc3nc2=O)C=CC1=O,x,x,n,x,x,n,x,x,
COc1cc(-c2cc(=O)c3ccccc3o2)ccc1O,n,n,25,n,n,n,24,n,
COc1ccc2[nH]c3c(N4CCc5ccccc5C4)ncnc3c2c1,n,n,20.4,n,n,n,n,72.7,
CN[C@H]1C[C@H]2c3[nH]c4ccccc4c3CCN2C(=O)[C@H]1[C@H](C)O,x,x,x,n,x,x,x,x,
CCOC(=O)N1CCN(c2ncnc3c2[nH]c2ccc(OC)cc23)CC1,n,n,41.1,n,n,n,26.2,n,
O=C(COc1ccc(S(=O)(=O)N2CCOCC2)cc1)N1CCN(c2ccccc2)CC1,n,n,20.8,n,n,n,n,22.3,
CN(C)S(=O)(=O)N1CCN(CC(O)COc2ccc(-c3ccccc3)cc2)CC1 (stereo not given),n,n,17.5,n,n,n,n,n,
Cc1nc(Nc2nc(CSc3nc4ccccc4[nH]3)cc(=O)[nH]2)nc2ccccc12,n,n,45,n,n,n,n,42,
CCOc1ccccc1C1c2cc3c(cc2OC(C)(N2CCCC2)C1C)OCO3 (stereo not given),n,n,n,n,n,n,x,x,
O=C(Nc1ccc2c(c1)OCCO2)c1c(Cl)cccc1Cl,x,x,x,n,x,x,x,x,
O=C(CCCN1C(=O)/C(=C\c2cccs2)SC1=S)Nc1ccccn1,n,n,n,n,n,n,x,x,
CCOc1ccc2[nH]c3c(N4CCC5(CC4)OCCO5)ncnc3c2c1,x,x,n,n,x,n,x,x,
Cc1c(Cl)c([N+](=O)[O-])nn1CC(=O)N1CCN(C23CC4CC(CC(C4)C2)C3)CC1,n,n,n,n,n,n,x,x,
c1ccc(Cn2ncc3c(NCc4ccco4)ncnc32)cc1,n,n,18,n,n,n,n,n,
COc1ccc(CNC(=O)C(C#N)c2nc3ccccc3nc2N2CCN(C)CC2)cc1 (stereo not given),n,n,n,n,n,n,x,x,
COc1cccc(OCCCn2ccnc2)c1,n,n,n,n,n,n,x,x,
CCOc1ccc2[nH]c3c(N4CCN(C(=O)c5ccco5)CC4)ncnc3c2c1,x,x,40.2,n,x,n,16.1,n,IDE FP artifact=n
